Compound activity (PubChem)
HT1080-NT tox: kills 2HG-producing HT-1080-NT fibrosarcoma cells | HT-1080-NT fibrosarcoma viability, CellTiter-Glo ATP luminescence, 48 h | Potency, µM (doses to about 46.1 µM), for inactives: at the top dose activity, negative = less viability, actives largely listed as cytotoxic | hit rate 1.6% among 360,000;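 further: NT is the 2HG producing partner of a matched IDH1 knockdown line; 0% = DMSO-treated cells and -100% = media-only wells without cells; nearly all actives have a fitted effect of over 55% in size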
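Toxicity toward the 2HG-producing NT line was scored as %Activity, normalised to DMSO and no-cell wells, from CellTiter-Glo luminescence after 48 hours' treatment.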
HT1080 IDH1KD tx: toxicity to HT-1080 IDH1 knockdown cells (counter line). HT-1080 IDH1 knockdown viability, ATP luminescence, 48 h. Potency, µM (doses to about 46.1 µM), without a hit: at the highest dose activity, negative = toxicity, usual class: cytotoxic. hit rate 2% among 360,000. AID 686971;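 further: 0% = DMSO wells and -100% = cell-free medium wells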
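Knockdown cells (IDH1KD HT-1080) received compounds 2 h after plating at 750 cells/well and were kept 48 h at 37 °C in 5% FBS RPMI. A CellTiter-Glo luminescence read gave % activity for curve fitting.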
S2 tox: reduces viability in counter-screen for ATXN expression inhibitors; S2 cells (HEK-293 line with an ATXN2-luciferase reporter) viability, CellTiter-Fluor protease fluorescence, 24 h; Potency, µM (series often up to 56.7 µM), hits mostly cytotoxic; hit rate 0.49% among 400,000; AID 651635; further: nearly all actives have a fitted effect of over 40% in size
HepG2 viability: kills HepG2 cells in TGF-b inhibitor counter-screen; hit rate 0.76% among 410,000; AID 588856; Potency, µM (highest dose often 46.1 µM), inactives show at the top dose activity change, negative = cytotoxicity, most hits filed as cytotoxic; HepG2 CAGA-GFP viability, ATP luminescence, 18 h
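CellTiter-Glo luminescence gave cytotoxicity after 18 hours at 37 degrees C. The cells were HepG2 CAGA-GFP in 1% FBS DMEM, stimulated with 500 pg/mL TGF-beta after compound addition. %Activity was normalised to no-cell wells (complete cell-killing) and DMSO (no toxicity), and curves were fitted and classified.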
TGFb inhibitor: inhibitors of TGF-b signaling | Potency, µM (highest dose often 46.1 µM), inactives show top-dose activity, negative = inhibition, most hits filed as inhibitors | HepG2 CAGA-GFP TGF-b/SMAD3 reporter, GFP fluorescence, 18 h; TGF-beta stimulated, 500 pg/mL final | hit rate 1.2% among 410,000; further: on the % scale 0 is the no-effect control and ±100 the full control effect; nearly all actives have a fitted effect of over 65% in size
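First, reporter cells (HEPG2 CAGA-GFP) rested 2 h at 37 degrees C. Next, compounds were pinned in and TGF-beta added to 500 pg/mL final. After 18 h, GFP was imaged per cell and summed per well.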
ATXN2 expr inh: reduces ATXN2 reporter expression in HEK-293 cells. HEK-293 ATXN2-luciferase reporter, luminescence, 24 h. Potency, µM (titrated, usually from 57 µM), inactives show at the highest dose activity change, negative = inhibition, usual class: inhibitors. hit rate 0.72% among 360,000. AID 1745845; further: on the % scale 0 is the no-effect control and ±100 the full control effect; nearly all actives have a fitted effect of over 55% in size
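ATXN2-luciferase reporter cells (luciferase flanked by upstream and downstream ATXN2 gene portions) were treated 24 h at 37 °C with compounds at up to 57 uM. SteadyGlo luminescence gave expression; GF-AFC fluorescence gave viability.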
The depositor's hits bear a star. Only some compounds are listed: those with a hit (about 3.9% of all), similar ones and a draw of the others. The call rests on the fitted dose curve; in most records, active means well fitted curve in the direction sought with a large enough effect; inconclusive means small, poorly fitted or top-dose-only effect, or another doubt; inactive means no such curve, though single readings can be large; an effect the other way counts as inactive or inconclusive. Potency means the concentration at half of the fitted maximal effect.

Results for O=C(Nc1c(Cl)cc([N+](=O)[O-])cc1Cl)c1cc(Cl)cc(Cl)c1O ?
HepG2 viability: -53%; TGFb inhibitor: 3.2µM*

Results for CCOc1cccc(-c2c(C(=O)N/N=C/c3sccc3C)nnn2-c2nonc2N)c1 ?
HT1080-NT tox: inconclusive; HT1080 IDH1KD tx: 0%; S2 tox: inactive; HepG2 viability: 4.5µM*; TGFb inhibitor: 10µM*

How did Cc1ccc(-c2nc(N3CCN(c4ccccc4Cl)CC3)c3ccccc3n2)cc1 do in these assays?
S2 tox: inactive; HepG2 viability: 1%; TGFb inhibitor: -2%; ATXN2 expr inh: 1%

Results for CNc1nc(NCc2ccc(N(C)C)cc2)c2sccc2n1 ?
HT1080-NT tox: inconclusive; HT1080 IDH1KD tx: inconclusive; S2 tox: inconclusive; HepG2 viability: -34%; TGFb inhibitor: 24%; ATXN2 expr inh: -17%

How did CCOc1ccc(N2CC(c3nc4ccccc4n3Cc3cccc(C)c3)CC2=O)cc1 (configuration not stated) do in these assays?
S2 tox: inconclusive; HepG2 viability: -32%; TGFb inhibitor: inconclusive; ATXN2 expr inh: inconclusive

How did Cc1cc(NC(c2ccc(Cl)cc2)c2ccc3cccnc3c2O)no1 (configuration not stated) do in these assays?
HT1080-NT tox: inconclusive; HT1080 IDH1KD tx: inconclusive; S2 tox: inconclusive; HepG2 viability: -10%; TGFb inhibitor: inconclusive; ATXN2 expr inh: 3.2µM*

Results for O=C(NCC1Cc2cccc(-c3cncnc3)c2O1)C1CC1 (configuration not stated) ?
S2 tox: inactive

How did Cc1ccnc2c([N+](=O)[O-])cccc12 do in these assays?
HepG2 viability: 5%; TGFb inhibitor: 17%

Results for Cc1nnsc1C(=O)NNc1c(Cl)cccc1Cl ?
HT1080-NT tox: inconclusive; HT1080 IDH1KD tx: -7%; S2 tox: inactive; HepG2 viability: -3%; TGFb inhibitor: 10%; ATXN2 expr inh: -15%

What do the screens show for `O=[N+]([O-])c1cccc(-c2nc(-c3ccccn3)no2)c1`?
HT1080-NT tox: -1%; HT1080 IDH1KD tx: -12%; S2 tox: inactive; HepG2 viability: -44%; TGFb inhibitor: -16%

What do the screens show for `CCOc1ccc(NC(=O)Cn2c(=O)n(Cc3ccc4c(c3)OCO4)c(=O)c3ccc(C(=O)NC4CCCCC4)cc32)cc1`?
S2 tox: inactive; HepG2 viability: -13%; TGFb inhibitor: -2%; ATXN2 expr inh: 7%

What do the screens show for `Cc1ccc(S(=O)(=O)Nc2ccccc2O)cc1`?
HT1080-NT tox: -1%; HT1080 IDH1KD tx: 8%

What do the screens show for `O=C(CCl)Nc1cc(S(=O)(=O)N2CCCCCC2)ccc1Cl`?
HT1080-NT tox: 23µM*; HT1080 IDH1KD tx: inconclusive; S2 tox: 18µM*; HepG2 viability: -14%; TGFb inhibitor: 3%; ATXN2 expr inh: inconclusive

Results for CCOC(=O)c1c(C)[nH]c(C)c1S(=O)(=O)N1CCCC(C(=O)N2CCN(c3ccc(Cl)cc3)CC2)C1 (configuration not stated) ?
S2 tox: inconclusive; HepG2 viability: -20%; TGFb inhibitor: inconclusive; ATXN2 expr inh: inconclusive

What do the screens show for `Cc1cc(/C=C/c2ccccc2)nc2ccccc12`?
HepG2 viability: -23%; TGFb inhibitor: -25%

Results for COc1ccc(-c2sc3ccc(N4CCOCC4)cc3c2C#CCCO)cc1 ?
HT1080-NT tox: 23µM*; HT1080 IDH1KD tx: 23µM*; S2 tox: inconclusive; HepG2 viability: -41%; TGFb inhibitor: inconclusive; ATXN2 expr inh: inconclusive

What do the screens show for `Cn1ccc2c(-c3ccc(C(C)(C)C)cc3)cc3c(c21)C1CCC3O1` (configuration not stated)?
HT1080-NT tox: inconclusive; HT1080 IDH1KD tx: inconclusive; S2 tox: inactive; HepG2 viability: -39%; TGFb inhibitor: 11µM*; ATXN2 expr inh: 52%

What do the screens show for `CC[C@@]1(c2ccccc2OC)ON(c2ccccc2C(F)(F)F)C1=O`?
HT1080-NT tox: -27%; HT1080 IDH1KD tx: inconclusive; HepG2 viability: 14µM*; TGFb inhibitor: inconclusive; ATXN2 expr inh: 22µM*

How did CCOC(=O)c1ccc(NC(=O)c2ccccc2[N+](=O)[O-])cc1 do in these assays?
HT1080-NT tox: -1%; HT1080 IDH1KD tx: -8%; S2 tox: inactive; HepG2 viability: -23%; TGFb inhibitor: -16%; ATXN2 expr inh: 48%

Results for CC(=O)N1CCc2c(sc(NC(=O)c3ccc4c(c3)OCCO4)c2C#N)C1 ?
HT1080-NT tox: 18µM*; HT1080 IDH1KD tx: 12µM*; S2 tox: inactive; HepG2 viability: -14%; TGFb inhibitor: -17%; ATXN2 expr inh: -24%

Results for Cc1ccc(S(=O)(=O)N2CCC(c3nc(-c4cccs4)nc4ccccc34)CC2)cc1 ?
HepG2 viability: -4%; TGFb inhibitor: 25%

What do the screens show for `COc1ccc2[nH]c3c(c2c1)CCN1C(=O)C(CC(=O)NCC24CC5CC(CC(C5)C2)C4)C[C@H](C(=O)N(C(C)C)C(C)C)[C@@]31C` (some centres not stated)?
HT1080-NT tox: inconclusive; HT1080 IDH1KD tx: inconclusive; S2 tox: inactive; HepG2 viability: -51%; TGFb inhibitor: 11µM*; ATXN2 expr inh: -35%

Results for CN1Cc2c(N3CCOCC3)nc3sc(C(=O)c4ccc(Br)cc4)c(N)c3c2CC1(C)C ?
HT1080-NT tox: 23µM*; HT1080 IDH1KD tx: 13µM*; HepG2 viability: 10µM*; TGFb inhibitor: inconclusive; ATXN2 expr inh: inconclusive

What do the screens show for `NCCc1c(-c2ccccc2)n(-c2ccccc2)c2ccccc12`?
HT1080-NT tox: 15µM*; HT1080 IDH1KD tx: 21µM*; S2 tox: inconclusive; HepG2 viability: 20µM*; TGFb inhibitor: inconclusive; ATXN2 expr inh: 28µM*

How did C=C(C)C(=O)NNc1ccccc1 do in these assays?
HT1080-NT tox: 7.3µM*; HT1080 IDH1KD tx: 21µM*; S2 tox: inactive; HepG2 viability: 6%; TGFb inhibitor: 4%; ATXN2 expr inh: -24%

What do the screens show for `COc1ccc(C2c3c(-c4ccc(F)cc4)n[nH]c3C(=O)N2c2ccccc2)cc1OC` (configuration not stated)?
S2 tox: inconclusive; HepG2 viability: 1%; TGFb inhibitor: -3%; ATXN2 expr inh: -10%
